Mcl1 Noxa PPI – disrupts binding of human Mcl-1 to Noxa peptide; actives 1.5% (n = 220,000); Q07820; TR-FRET Mcl-1/Noxa peptide binding, 2 h; inhibition, % at 21.7 µM;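 active means compounds that cut the protein-peptide binding signal by more than 50% relative to plate controls in a single-dose test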;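 further: His-tagged Mcl-1 with rhodamine Noxa BH3 peptide and terbium anti-His antibody; 0% = Mcl-1 plus Noxa peptide wells and 100% = peptide-only wells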
eIF4E 4G PPI – inhibitors of eIF4E and eIF4G interaction in translation initiation; P63073+Q04637; TR-FRET eIF4E-eIF4GI(517-606) binding, 2 h; inhibition, % at 21.7 µM; actives 0.37% (n = 220,000); AID 782;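 further: 0% = full FRET control wells and 100% = background wells lacking eIF4GI fragment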
14-3-3 Bad PPI – disrupts binding of bovine 14-3-3 zeta to phospho-Bad peptide; inhibition, % at 21.7 µM; actives 0.71% (n = 220,000); TR-FRET 14-3-3zeta/Dy647-pBad peptide displacement, 1 h; P63103; AID 781;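 active means inhibition above about 70%, limit read from the data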;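 further: 0% = full 14-3-3 plus peptide FRET controls and 100% = background without 14-3-3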
Target sequence (P63103 whole entry, looked up): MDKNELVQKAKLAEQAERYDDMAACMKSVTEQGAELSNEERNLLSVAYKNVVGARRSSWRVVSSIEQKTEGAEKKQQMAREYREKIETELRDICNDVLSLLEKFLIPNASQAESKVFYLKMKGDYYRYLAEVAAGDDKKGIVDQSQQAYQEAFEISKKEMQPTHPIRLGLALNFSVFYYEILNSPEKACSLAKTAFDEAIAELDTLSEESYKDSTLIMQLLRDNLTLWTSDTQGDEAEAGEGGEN
Mcl1 Bid PPI – disrupts binding of human Mcl-1 to Bid peptide; Q07820; TR-FRET Mcl-1/Bid-Dy647 peptide binding, 1536-well; inhibition, % at 21.7 µM; actives 0.97% (n = 220,000); AID 1021;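 active means compounds that cut the binding signal by more than half at the single screening dose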;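 further: His-tagged Mcl-1 with europium anti-His antibody binding Bid BH3 peptide; 0% = Mcl-1 plus peptide wells and 100% = peptide-only wells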
NCF1 inh – inhibitors of human p47phox binding | p47phox/p22phox peptide binding, fluorescence polarization, 2 h | AID 1274 | actives 0.53% (n = 220,000) | inhibition, % at 24.7 µM;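 further: 0% = p47phox with labelled peptide and 100% = labelled peptide alone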
Target sequence (P14598 whole entry, looked up): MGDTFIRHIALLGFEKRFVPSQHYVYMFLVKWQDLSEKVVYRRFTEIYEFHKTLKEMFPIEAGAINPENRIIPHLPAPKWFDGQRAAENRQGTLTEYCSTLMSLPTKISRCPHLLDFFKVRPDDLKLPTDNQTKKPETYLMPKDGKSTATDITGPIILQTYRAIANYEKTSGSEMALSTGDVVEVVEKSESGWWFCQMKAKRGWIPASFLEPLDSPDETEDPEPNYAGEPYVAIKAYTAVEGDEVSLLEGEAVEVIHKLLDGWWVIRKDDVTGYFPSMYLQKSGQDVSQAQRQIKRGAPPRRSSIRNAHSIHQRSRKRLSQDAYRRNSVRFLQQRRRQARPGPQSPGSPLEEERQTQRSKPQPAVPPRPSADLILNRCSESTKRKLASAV
Bim-Mcl-1 – inhibitors of Bim-Mcl-1 interaction, human; inhibition, % at 10 µM; Q07820; AID 1009; Bead-based flow cytometry, Bim peptide-Mcl-1 binding; actives 0.1% (n = 190,000); in the data active means inhibition above about 40%;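 further: 0% = no compound tracer wells and 100% = peptide blocker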
* hit, by the source's call; nt = no result shown; [ ] = dose if it differs, or a comment. Most compounds without a hit are left out; they make up all but 3.3% or so of the library.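 How the source made its calls, unless noted: active means inhibition above about 30% (limit read from the data); inactive means the rest.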

SMILES	Mcl1 Noxa PPI	eIF4E 4G PPI	14-3-3 Bad PPI	Mcl1 Bid PPI	NCF1 inh	Bim-Mcl-1
O=C(O)C(O)Cc1c[nH]c2ccccc12 (centres undefined)	24.9	-2.0	3.3	0.6	-2.4	-3.0
O=C(C(c1ccccc1)c1ccccc1)N1CCN(Cc2ccco2)CC1	25.3	7.0	71.1*	47.3	4.1	-3.0
CC(CCc1ccccc1)NC(=O)CNC(=S)N(Cc1cccs1)C1CCCC1 (centres undefined)	-16.6	-9.7	-13.5	-46.7	-1.8	6.0
Cc1ccc(-n2c(N)c(C(=O)NCc3ccco3)sc2=S)cc1	-0.9	-0.2	-11.3	-56.6	-8.8	0.0
CSc1cnn(-c2ccccc2)c(=O)c1SC	nt	3.5	-4.4	-22.7	-3.1	0.0
C/C(=N\O)c1cc(Cl)ccc1O	5.4	91.6*	-9.0	-10.8	-5.1	nt
COc1cc2c(c(OC)c1O)C(=O)CO2	15.0	-1.0	-4.6	-48.8	-11.2	nt
Cc1cnc(C(=O)OCC(=O)Nc2oc(-c3ccccc3)c(-c3ccccc3)c2C#N)cn1	54.3*	-2.1	0.3	1.3	-8.2	0.0
CCOC(=O)c1[nH]ncc1CN1CCN(Cc2ccccc2)C(CCO)C1 (centres undefined)	6.8	-5.3	-14.8	-15.1	8.4	-6.0
CCOC(=O)C1CCN(C(=O)Nc2ccc(OC(F)(F)F)cc2)CC1	8.6	-5.1	-1.2	-1.3	9.2	nt
Cc1ccc2nc(-c3ccc(NC(=O)COC(=O)c4ccc([N+](=O)[O-])o4)cc3)sc2c1	70.7*	2.8	50.2	61.7*	-1.6	0.0
N#CC(C#N)=C1c2cc(S(N)(=O)=O)ccc2-c2ccc(S(N)(=O)=O)cc21	49.7	11.3	81.2*	29.3	10.1	-5.0
CCOc1ncccc1C(=O)N1CCN(c2cccc(C)c2C)CC1	7.4	2.2	87.6*	-13.8	-4.5	-3.0
O=C(/C=C/c1ccc2c(c1)OCO2)Nc1nc(-c2ccc(F)cc2)cs1	4.0	2.9	5.2	-7.4	-5.6	-4.0
Cc1nn(-c2ccccc2)c(C)c1/C=N/n1c(-c2ccc(Cl)cc2)n[nH]c1=S	52.7*	1.3	38.6	22.5	5.0	-6.0
CCCN(CCC)C1=CC(=[N+]2CCCC2)CC(C)(C)C1	12.8	5.6	1.4	2.1	-1.3	0.0
O=C(CS(=O)CC(=O)N(c1ccccc1)C(C(=O)NC1CCCCC1)c1ccco1)Nc1ccc(F)cc1 (centres undefined)	13.2	17.3	-16.1	-32.1	4.7	1.0
Cc1ccc(N2CCN(C(=O)c3ccccc3Br)CC2)c(C)c1	-9.9	-3.4	-6.0	-29.1	-3.1	0.0
c1ccc(-c2nn3c(Cn4nnc5ccccc54)nnc3s2)nc1	54.8*	19.1	7.2	7.7	-3.7	-1.0
S=c1[nH]nc(-c2ccc(Cl)cc2)n1/N=C/c1cccs1	11.7	95.5*	2.5	-59.2	-15.3	nt
CC1(OC(=O)c2ccc(Cl)nc2)C(=O)C=C2C=C3CCCN3C=C2C1=O (centres undefined)	58.7*	9.3	3.6	-105.7	22.4	nt
CC1(OC(=O)C2CCCC2)C(=O)C=C2C=C3CCCCN3C=C2C1=O (centres undefined)	9.6	1.6	-3.9	-144.6	-9.1	nt
Cc1ccc(NC(=O)CN2C(=O)N/C(=C\c3cccn3-c3cccc(C(=O)O)c3)C2=O)cc1	63.1*	24.3	68.7	-78.4	-29.6	0.0
Cn1c(CSc2nc3ccccc3s2)nnc1SCC(=O)NCc1cccnc1	-16.0	0.1	-10.6	94.3*	8.7	1.0
Cc1ccc(C(=O)N/C(=C\c2ccc(C(C)C)cc2)C(=O)NCCCN2CCOCC2)cc1	51.1*	2.6	30.1	-10.9	-8.8	-1.0
SMILES	Mcl1 Noxa PPI	eIF4E 4G PPI	14-3-3 Bad PPI	Mcl1 Bid PPI	NCF1 inh	Bim-Mcl-1
CCOC(=O)C(=CNc1ccc(Oc2cccnc2)nc1)C(=O)OCC	4.7	3.3	-6.5	-14.7	37.5*	nt
CN1C(=O)/C(=C/c2cn(CC(=O)NCc3ccco3)c3ccccc23)NC1=S	72.7*	9.8	4.5	-22.2	-12.5	8.0
Cc1ccc(CN2C(=O)N/C(=C\c3cccn3-c3cccc(C(=O)O)c3)C2=O)cc1	40.8	6.1	15.7	-37.4	-21.5	-1.0
Nc1cc(S(=O)(=O)Nc2cc(Cl)ccc2Cl)ccc1N1CCCC1	17.5	1.9	-2.2	-22.1	-4.2	nt
CCCCC(=O)NC1(C(F)(F)F)NC(=O)N(C)C1=O (centres undefined)	-8.9	-11.1	-0.8	-22.3	-14.0	nt
O=C(NCCCN1CCOCC1)c1ccccc1	14.0	0.9	80.7*	22.7	2.5	3.0
CN1CCN(S(=O)(=O)c2ccc(NC(=O)Cc3cccs3)cc2)CC1	13.4	-4.4	-6.5	-35.2	-21.9	0.0
Cc1nnc2n1NC(c1ccc(Cl)cc1)C(C(=O)N(C)C1CCCCC1)S2 (centres undefined)	6.8	-1.4	127.4*[fluorescence artefact?]	0.1	8.0	4.0
COc1ccc(N2Cc3cccc(C(=O)N4CCOCC4)c3C2=O)cc1	13.4	3.4	2.7	-35.5	-15.3	-3.0
CCCCC(=O)Nc1cccc(NC(=O)c2ccc3c(c2)OCO3)c1	23.7	7.2	-3.1	62.5*	5.5	-3.0
O=[N+]([O-])c1ccc(Cl)c(-c2ccc(/C=N/c3c(-c4ccco4)nc4ccccn34)o2)c1	40.6	14.2	45.8	55.4*	2.9	2.0
COc1cccc(C(c2sc3nc(C)nn3c2O)N2CCc3ccccc3C2)c1 (centres undefined)	52.1*	-3.4	-7.4	-8.9	11.7	0.0
NC1=NC(=O)/C(=C\c2ccco2)S1	56.9*	1.8	21.4	-68.9	-10.8	nt
CC(NS(C)(=O)=O)C(c1cccs1)N1CCN(C)CC1 (centres undefined)	20.7	4.0	1.8	-13.3	-9.5	1.0
COc1ccc(O)c(/C=N/n2c(-c3ccco3)csc2=Nc2cccnc2)c1	24.6	-0.1	-1.6	-22.2	-16.4	6.0
Cc1cc(=O)[nH]c(SCC(=O)c2ccc3c(c2)NC(=O)CO3)n1	18.1	2.5	3.5	96.8*	-4.4	nt
Cc1ccc(C(=O)N2CC(=O)Nc3ccc(F)cc3C2c2ccc(F)cc2)cc1[N+](=O)[O-] (centres undefined)	9.0	3.1	11.3	52.7*	8.2	-4.0
O=C(NCc1ccccn1)c1ccc([N+](=O)[O-])cc1	-4.3	-0.8	1.2	-1.6	-9.3	-5.0
c1ccc(C(CN2CCOCC2)c2ccccc2)cc1	12.8	1.3	84.4*	45.0	5.7	0.0
CCCNCc1cc(OC)c(OCC(=O)NCCc2ccccc2)cc1Br	12.9	-3.5	5.1	-24.1	-1.7	2.0
CCNc1nc(NCC)nc(N/N=C/c2ccc(O)c(O)c2)n1	54.1*	2.6	-12.8	-44.7	-12.6	2.0
COc1ccc(-c2cc(=O)oc3cc(OCC(=O)c4cccc([N+](=O)[O-])c4)ccc23)cc1	45.7	23.9	70.5*[fluorescence artefact?]	50.1	63.8*	2.0
CC(C)c1ccc(NNC(=O)C2CCC2)cc1	-3.1	3.6	-2.8	4.9	-9.1	nt
Fc1cccc(CN2CCCCCCC2)c1	33.0	0.5	78.3*	41.9	-8.4	-5.0

Bioassay records (PubChem BioAssay)
